“And” between values parts separate entries of the source, which are not always exact repeats. Equal values may be shown once. The source made the active and inactive calls. How the source made its calls: active means hit-call score of the fitted dose curve at least 0.9, where 1 is the maximum; inactive means score below 0.9.

The results in this text go back to PubChem BioAssay (EPA / NIEHS).

This experiment is described as follows: ATG_AP_2_CIS: Attagene CIS-FACTORIAL HepG2 Assay for human Activator Protein 2 (AP-2) (AID 2282932). The settings on record: HepG2 AP-2 cis-reporter, Attagene transcription factor profiling; actives raise or lower the signal. How it is done:
ATG_CIS is a cell-based, multiplexed-readout assay that uses HepG2, a human liver cell line, with measurements taken at 24 hours after chemical dosing in a 24-well plate.ATG_AP_2_CIS is one of 52 assay component(s) measured or calculated from the ATG_CIS assay. It is designed to make measurements of mRNA induction, a form of inducible reporter, as detected with fluorescence intensity signals by Reverse transcription polymerase chain reaction (RT-PCR) and Capillary electrophoresis technology.Data from the assay component ATG_AP_2_CIS was analyzed into 1 assay endpoint. This assay endpoint, ATG_AP_2_CIS, was analyzed with bidirectional fitting relative to DMSO as the negative control and baseline of activity. Using a type of inducible reporter, measures of mRNA for gain or loss-of-signal activity can be used to understand the reporter gene at the transcription factor-level as they relate to the gene TFAP2A and TFAP2B and TFAP2D. Furthermore, this assay endpoint can be referred to as a primary readout, because this assay has produced multiple assay endpoints where this one serves a reporter gene function. To generalize the intended target to other relatable targets, this assay endpoint is annotated to the dna binding intended target family, where the subfamily is basic helix-turn-helix leucine zipper.
Human liver HepG2 cells are transiently transfected with multiple reporter transcription units (MRTUs) in 6-well plates using FuGene 6 reagent (Roche; 3 ml FuGene/1 mg DNA). The MRTU constructs are regulated by a cis-regulating element (promoter). […] A major difference between the CIS and TRANS system is that in CIS activities of endogenous TFs are measured, whereas the TRANS assay evaluates changes in activities of exogenous, chimeric NR-Gal4 proteins. […] At the end of 24 hour incubation, total RNA was isolated using TriZol reagent (Invitrogen). The isolated RNA is then reverse-transcribed using oligo(dT) primer and Mo-MLV reverse transcriptase (Invitrogen) with DNAse I (Ambion) treatment for 30 min. The one-tenth of the produced cDNA was amplified by PCR using Taq DNA polymerase (Invitrogen) and two reporter sequence-specific primers. The PCR products were fluorescently labeled by primer extension with 6-arboxyfluorescein (6-FAM) 5'-labeled reporter sequence-specific primer (2 min at 95 C, 20 s at 68 C and 10 min at 72 C) and these products were digested with 5U of HpaI (New England Biolabs) for 2h at 37 C. The fragments were purified using Qiaquick PCR columns (Qiagen), analyzed on an ABI 3130xL genetic analyzer (Applied Biosystems) with peak positions identified by using a set of X-rhodamine (ROX)-labeled MapMarker1000 molecular weight standards (BioVentures). The raw capillary electrophoresis data was processed using Attagraph software (Attagene).
What is called AC50 is the concentration giving half of the maximal activity seen. In the case of `[F][Sn]([c]1ccccc1)([c]1ccccc1)[c]1ccccc1`, the AC50 is 1.84 µM (active). Consider `N#CCCC(Br)(C#N)CBr` (stereo not given), for which the AC50 was 49.9 µM (active). Still for that read-out and setting: in the case of `c1ccc2sc(SNC3CCCCC3)nc2c1` it was 149 µM (active). In the case of `CCCCCCCCCCCCBr`, the compound was classed as inactive. On to `C1CCC(C2CCCCC2)CC1`, for which the compound was called inactive. As for `N#Cc1ccccc1N`, the compound was classed as inactive. Same read-out and setting: in the case of `C=CC(Cl)CCl` (stereo not given) it was “inactive”; in that of `O=[N+]([O-])c1cccc2ccccc12`, “inactive”; in that of `O=C(N[C@H]1CN2CCC1CC2)c1ccc2c(c1)OCCO2`, “inactive”. As to `O=S(=O)(Oc1ccc(Cl)cc1)c1ccc(Cl)cc1`, the result was inactive. The same measure, in the same setting: in the case of `CC(=O)C(F)(F)C(F)(F)F` it was “inactive”; in that of `CCCCC(CC)C(=O)Cl` (stereo not given), “inactive”; in that of `CC(c1ccccc1)(c1ccc(O)cc1)c1ccc(O)cc1`, “inactive”. Same read-out and setting: the same measure for `CC(C=O)Cc1ccc2c(c1)OCO2` (stereo not given): “inactive”.

As for `Nc1nc(N)nc(Cl)n1`, the outcome was inactive.

As for `CC(C)CP(=S)(S)CC(C)C`, the call was inactive.

As for `CCOP(=O)(OCC)OC(=CCl)c1ccc(Cl)cc1Cl`, the outcome was inactive. `CCCCOC(C)=O`: the outcome was inactive.

For the compound `CCCCCCCCCCCCN(C)C`, the AC50 is 33.4 µM (active).

On to `C=CC(=O)OCC(COC(=O)C=C)(COC(=O)C=C)COC(=O)C=C`, for which the AC50 is 33.4 µM (active).

With `CN(N=O)c1ccc([N+](=O)[O-])cc1`, the result was inactive.

As to `OC(c1ccc(Cl)cc1)(c1ccc(Cl)cc1)c1cccnc1`, the compound was classed as inactive. Same read-out and setting: the same measure for `C[C@H]1C(=O)O[C@@H]2CCN3CC=C(COC(=O)[C@](C)(O)[C@]1(C)O)[C@H]23`: “inactive”; for `OCCN(CCO)CCO`: “inactive”. Turning to `O=S1(=O)OC(c2cc(Br)c(O)c(Br)c2)(c2cc(Br)c(O)c(Br)c2)c2ccccc21`, the outcome was inactive. With `Cc1ccc(CCl)cc1`, the result was inactive. Take `N#Cc1ccncc1`: the compound was called inactive. Same read-out and setting: in the case of `CCCCCCCCBr` it was “inactive”; in that of `CC(C)(c1ccc(O)c(-c2ccccc2)c1)c1ccc(O)c(-c2ccccc2)c1`, “inactive”; in that of `Cc1cccc(C)c1NC(=O)CN1CCCC1=O`, “inactive”. In the case of `C=CCOC(N)=O`, the compound was called inactive.

As to `Oc1c(Br)cc(Br)cc1Br`, the outcome was inactive. `O=C=Nc1ccc(Cl)cc1`: the result was inactive. With `O=C(O)CC(O)(CC(=O)O)C(=O)O`, the outcome was inactive.

`Oc1ccc(Cc2ccc(O)cc2)cc1`: the call was inactive. On the same count and under the same terms, in the case of `O=C(NC(=O)c1c(F)cccc1F)Nc1cc(Cl)c(F)c(Cl)c1F` it was “inactive”. Take `O=c1oc2ccccc2c(O)c1C(CC(O)c1ccc(-c2ccc(Br)cc2)cc1)c1ccccc1` (stereo not given): the AC50 was 54.8 µM (active) and 48.2 µM (active).

As to `O=C(O)c1cc(I)cc(I)c1I`, the result was inactive. For the compound `CCCCCCCCCCBr`, the compound was classed as inactive. With `CCOP(=O)(OCC)SCCSCC`, the compound was called inactive.
